# Data taken from PubChem BioAssay (Tox21).
# Inconclusive results are not listed. Entries that show only a call come without a potency. Where a structure was tested more than once in an assay, its records may differ in their call. The source made the active and inactive calls. Unless noted, the call rests on the fitted dose curve; in most records, active means well fitted curve in the direction sought with a large enough effect in the repeat runs; inconclusive means weak or mixed curves; inactive means no such curve, though single readings can be large; an effect the other way counts as inactive or inconclusive.
# Key:
# [1] = qHTS assay to identify small molecule antagonists of the estrogen receptor alpha (ER-alpha) signaling pathway using the BG1 cell line in the presence of 0.1 nM 17-beta-estradiol - cell viability counter screen (AID 1259241); further: nearly all actives have a fitted effect of over 40% in size
# Outline: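 CellTiter-Fluor read (30 min, 37C) on ER-alpha/ERE-luc VM7Luc4E2 cells; 22 hr compound treatment; agonist 0.1 nM E2 final; same-well multiplex.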
# [2] = qHTS assay to identify small molecule antagonists of the androgen receptor (AR) signaling pathway using the MDA cell line in the presence of 0.5 nM R1881 - cell viability counter screen (AID 1259242); further: nearly all actives have a fitted effect of over 45% in size
# Outline: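 Live-cell protease activity was measured by CellTiter-Fluor fluorescence after 30 min. Before that, MDA-kb2 MMTV-luciferase cells had 16 hr at 37C without CO2, exposed to test compounds and 0.5 nM R1881 final.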
# [3] = target: Estrogen receptor (Homo sapiens) (UniProt P03372); assay: qHTS assay to identify small molecule antagonists of the estrogen receptor alpha (ER-alpha) signaling pathway using the BG1 cell line in the presence of 0.1 nM 17-beta-estradiol (AID 1259244); further: nearly all actives have a fitted effect of over 50% in size
# Estrogen receptor (Homo sapiens), sequence (P03372 whole entry, looked up): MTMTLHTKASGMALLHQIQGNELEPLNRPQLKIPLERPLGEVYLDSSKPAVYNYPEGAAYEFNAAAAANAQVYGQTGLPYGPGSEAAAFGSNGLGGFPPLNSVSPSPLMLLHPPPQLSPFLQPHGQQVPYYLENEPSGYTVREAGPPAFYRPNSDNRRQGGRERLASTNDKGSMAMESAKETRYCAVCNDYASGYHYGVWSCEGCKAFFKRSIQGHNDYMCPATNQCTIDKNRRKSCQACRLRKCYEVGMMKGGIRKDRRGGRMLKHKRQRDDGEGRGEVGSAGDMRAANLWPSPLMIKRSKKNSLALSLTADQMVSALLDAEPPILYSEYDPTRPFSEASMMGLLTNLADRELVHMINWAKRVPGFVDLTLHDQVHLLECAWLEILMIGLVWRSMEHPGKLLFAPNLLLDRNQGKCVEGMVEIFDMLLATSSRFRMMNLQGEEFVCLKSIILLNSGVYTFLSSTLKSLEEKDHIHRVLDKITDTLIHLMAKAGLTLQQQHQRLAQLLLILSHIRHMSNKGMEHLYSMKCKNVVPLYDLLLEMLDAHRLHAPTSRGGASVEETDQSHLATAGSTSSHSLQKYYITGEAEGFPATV
# Outline: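 Luciferase luminescence (ONE-Glo, 30 min at room temperature) was read after 22 hr at 37C exposure to compounds plus 17beta-estradiol at 0.1 nM final. Cells were VM7Luc4E2 with endogenous ER-alpha and an ERE-driven luciferase, pre-cultured 5 days in hormone-depleted medium.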
# [4] = qHTS assay to identify small molecule HDAC inhibitors (AID 1259364); further: nearly all actives have a fitted effect of over 45% in size; further: potency means the concentration at half of the fitted maximal effect; on activity change, negative = inhibition: top concentration of the series differs between compounds
# Outline: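 Luminescence read after 30 min room-temperature HDAC-Glo incubation measures cellular class I/II HDAC activity. Compounds were applied for 2 hr at 37 C to HCT-116 wild-type cells seeded the day before.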
# [5] = qHTS assay to identify small molecule HDAC inhibitors - cell viability counter screen (AID 1259365); further: series mostly up to about 92 µM; nearly all actives have a fitted effect of over 50% in size
# Outline: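 To flag cytotoxic hits, 1,500 wild-type HCT-116 cells per well, plated the day before, receive test compounds for 2hr at 37 C before CellTiter-Glo reagent and a luminescence read.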
# [6] = qHTS assay to identify small molecule agonists of the sonic hedgehog signaling (Shh) pathway - cell viability counter screen (AID 1259366); further: nearly all actives have a fitted effect of over 50% in size
# Outline: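 Fluorescence from CellTiter-Fluor reports live cells in this counter screen. NIH/3T3-derived Gli1-Luc reporter cells receive test compounds for 24hr at 37C; reagent goes in at 23hr.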
# [7] = qHTS assay to identify small molecule antagonists of the sonic hedgehog signaling (Shh) pathway - cell viability counter screen (AID 1259367); further: nearly all actives have a fitted effect of over 55% in size; further: potency means the concentration at half of the fitted maximal effect
# Outline: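 CellTiter-Fluor signal in conditioned medium-stimulated 3T3 Gli1-Luc cells, 23 hr compound exposure, 37C.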
# [8] = qHTS assay to identify small molecule phospholipidosis (PLD) inducers (AID 1259344; active means well fitted curve in the direction sought with a large enough effect; an effect the other way counts as inactive or inconclusive)
# Outline: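 Accumulated phospholipid, stained red by LipidTOX during 24 h compound treatment of HepG2 cells at 37 C, is quantified from images as pit number and intensity, normalised per cell using Hoechst-stained nuclei.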
# [9] = qHTS assay to identify small molecule agonists of the sonic hedgehog signaling (Shh) pathway (AID 1259368; calls by dose curve;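 further: NIH/3T3-derived 3T3Gli1-Luc cells carrying a stable Gli1-driven firefly luciferase reporter; series mostly up to about 92 µM; nearly all actives have a fitted effect of over 15% in size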)
# Outline: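 Luminescence was read after 30 min at room temperature with luciferase reagent. Before that, 3T3Gli1-Luc cells (NIH/3T3 clone, stable Gli1-Luc reporter; 2,000/well) were exposed to compounds for 24 hr at 37C, 5% CO2, compounds being added 4 hr post-plating.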
structure (smiles),measurement,setting,value
CCOC(=O)CCl,outcome,[1],inactive
same,Potency,[2],inactive
same,Potency,[3],inactive
same,Potency,[4],inactive
same,outcome,[5],inactive
same,Potency,[6],inactive
same,Potency,[7],inactive
ClCCN1CCCC1,outcome,[1],inactive
same,Potency,[2],inactive
same,Potency,[3],inactive
same,Potency,[4],inactive
same,outcome,[5],inactive
same,Potency,[6],inactive
same,Potency,[7],inactive
Cc1ccc(-c2nc3ccc(C)cn3c2CC(=O)N(C)C)cc1,outcome,[1],inactive
same,Potency,[2],inactive
same,Potency,[3],inactive
same,Potency,[8],inactive
same,Potency,[4],inactive
same,outcome,[5],inactive
same,outcome,[9],inactive
ClC(Cl)(Cl)Cl,outcome,[1],inactive
same,Potency,[2],inactive
same,Potency,[3],inactive
same,Potency,[8],inactive
same,Potency,[4],inactive
same,outcome,[5],inactive
same,Potency,[6],inactive
same,Potency,[7],inactive
same,outcome,[9],inactive
CC(C)(O)C(Cl)(Cl)Cl,outcome,[1],inactive
same,Potency,[2],inactive
same,Potency,[3],inactive
same,Potency,[8],inactive
same,Potency,[4],inactive
same,outcome,[5],inactive
same,Potency,[6],inactive
same,Potency,[7],inactive
CCOC(=O)c1ncn2c1CN(C)C(=O)c1c(I)cccc1-2,outcome,[1],inactive
same,Potency,[2],inactive
same,Potency,[3],inactive
same,Potency,[8],inactive
same,Potency,[4],inactive
same,outcome,[5],inactive
same,Potency,[6],inactive
same,Potency,[7],inactive
same,outcome,[9],inactive
COc1cc(CC(C)N)cc(OC)c1OC (centres undefined),outcome,[1],inactive
same,Potency,[2],inactive
same,Potency,[3],inactive
same,Potency,[8],inactive
same,Potency,[4],inactive
same,outcome,[5],inactive
same,Potency,[6],inactive
same,Potency,[7],inactive
same,outcome,[9],inactive
CC[C@@H](CO)NC(=O)[C@@H]1C=C2c3cccc4c3c(cn4C)C[C@H]2N(C)C1,outcome,[1],inactive
same,Potency,[2],inactive
same,Potency,[3],inactive
same,Potency,[8],inactive
same,Potency,[4],inactive
same,Potency,[6],inactive
same,Potency,[7],inactive
same,outcome,[9],inactive
CC1NCCOC1c1ccccc1 (centres undefined),outcome,[1],inactive
same,Potency,[2],inactive
same,Potency,[3],inactive
same,Potency,[8],inactive
same,Potency,[4],inactive
same,outcome,[5],inactive
same,Potency,[6],inactive
same,Potency,[7],inactive
same,outcome,[9],inactive
CCN(CC)CCOC(=O)C(O)(c1ccccc1)c1ccccc1,outcome,[1],inactive
same,Potency,[2],inactive
same,Potency,[3],inactive
same,Potency,[8],inactive
same,Potency,[4],inactive
same,outcome,[5],inactive
same,Potency,[6],inactive
same,Potency,[7],inactive
same,outcome,[9],inactive
CCCCCCCC(=O)Cl,outcome,[1],inactive
same,Potency,[2],inactive
same,Potency,[3],inactive
same,Potency,[4],inactive
same,outcome,[5],inactive
same,Potency,[6],inactive
same,Potency,[7],inactive
CCN(CCO)CCn1c(Cc2ccccc2)nc2c1c(=O)n(C)c(=O)n2C,outcome,[1],inactive
same,Potency,[2],inactive
same,Potency,[3],inactive
same,PLD induction,[8],-2.9% [at 7.66 µM] (inactive)
same,Potency,[4],inactive
same,outcome,[5],inactive
same,Potency,[6],inactive
same,Potency,[7],inactive
same,outcome,[9],inactive
NC(=O)CS(=O)C(c1ccccc1)c1ccccc1 (centres undefined),outcome,[1],inactive
same,Potency,[2],inactive
same,Potency,[3],inactive
same,Potency,[8],inactive
same,Potency,[4],inactive
same,outcome,[5],inactive
same,Potency,[6],inactive
same,Potency,[7],inactive
same,outcome,[9],inactive
CC(Cc1ccccc1)NCCn1cnc2c1c(=O)n(C)c(=O)n2C (centres undefined),outcome,[1],inactive
same,Potency,[2],inactive
same,Potency,[3],inactive
same,Potency,[8],inactive
same,Potency,[4],inactive
same,outcome,[5],inactive
same,outcome,[9],inactive
CCOC(=O)Nc1cccc(OC(=O)Nc2ccccc2)c1,outcome,[1],inactive
same,Potency,[2],inactive
same,Potency,[3],inactive
same,Potency,[4],3.86 µM (active)
same,outcome,[5],inactive
same,Potency,[6],inactive
same,Potency,[7],inactive
C=C(C)[C@H]1CN[C@H](C(=O)O)[C@H]1CC(=O)O,outcome,[1],inactive
same,Potency,[2],inactive
same,Potency,[3],inactive
same,Potency,[8],inactive
same,Potency,[4],inactive
same,outcome,[5],inactive
same,Potency,[6],inactive
same,Potency,[7],inactive
same,outcome,[9],inactive
CN1C(=O)COc2c(C(=O)NC3CN4CCC3CC4)cc(Cl)cc21 (centres undefined),outcome,[1],inactive
same,Potency,[2],inactive
same,Potency,[3],inactive
same,Potency,[8],inactive
same,Potency,[4],inactive
same,outcome,[5],inactive
same,Potency,[6],inactive
same,Potency,[7],inactive
ClC1=C(Cl)C2(Cl)C(CBr)CC1(Cl)C2(Cl)Cl (centres undefined),outcome,[1],inactive
same,Potency,[2],inactive
same,Potency,[3],inactive
same,Potency,[8],inactive
same,Potency,[4],inactive
same,outcome,[5],inactive
same,Potency,[6],inactive
same,Potency,[7],inactive
same,outcome,[9],inactive
OCC(Cl)CCl (centres undefined),outcome,[1],inactive
same,Potency,[2],inactive
same,Potency,[3],inactive
same,Potency,[4],inactive
same,outcome,[5],inactive
same,Potency,[6],inactive
same,Potency,[7],inactive
same,outcome,[9],inactive
Cc1cccc2sc3nncn3c12,outcome,[1],inactive
same,Potency,[2],inactive
same,Potency,[3],inactive
same,Potency,[4],inactive
same,outcome,[5],inactive
same,Potency,[6],inactive
same,Potency,[7],inactive
same,outcome,[9],inactive
CS(=O)(=O)c1ccc(C(=O)C2C(=O)CCCC2=O)c(Cl)c1COCC(F)(F)F,outcome,[1],inactive
same,Potency,[2],inactive
same,Potency,[3],inactive
same,Potency,[4],inactive
same,outcome,[5],inactive
same,Potency,[6],inactive
same,Potency,[7],inactive
same,outcome,[9],inactive
C=CCC1(C(C)CC)C(=O)NC(=O)NC1=O (centres undefined),outcome,[1],inactive
same,Potency,[2],inactive
same,Potency,[3],inactive
same,Potency,[4],inactive
same,outcome,[5],inactive
same,Potency,[6],inactive
same,Potency,[7],inactive
same,outcome,[9],inactive
O=C(CCl)NCO,outcome,[1],inactive
same,Potency,[2],inactive
same,Potency,[3],inactive
same,Potency,[4],inactive
same,outcome,[5],inactive
same,Potency,[6],inactive
same,Potency,[7],inactive
same,outcome,[9],inactive
C/C(=N\NC(=O)Nc1cc(F)cc(F)c1)c1ncccc1C(=O)O,outcome,[1],inactive
same,Potency,[2],inactive
same,Potency,[3],inactive
same,Potency,[4],inactive
same,outcome,[5],inactive
same,Potency,[6],inactive
same,Potency,[7],inactive
same,outcome,[9],inactive
Brc1c(Br)c(Br)c(Br)c(Br)c1Br,"activity change, negative = cytotoxicity",[1],-4.2% [at 8.39 µM] (inactive)
same,"viability change, negative = cytotoxic",[2],7.8% [at 8.39 µM] (inactive)
same,"activity change, negative = inhibition",[3],3.5% [at 8.39 µM] (inactive)
same,"activity change, negative = inhibition",[4],4.51% [at 8.39 µM] (inactive)
same,"activity change, negative = cytotoxicity",[5],1.6% [at 8.39 µM] (inactive)
same,"viability change, negative = cytotoxic",[6],2.28% [at 8.39 µM] (inactive)
same,"viability change, negative = cytotoxic",[7],1.61% [at 8.39 µM] (inactive)
same,activity change,[9],-2.81% [at 8.39 µM] (inactive)
C=CC1(C)OC(=O)N(c2cc(Cl)cc(Cl)c2)C1=O (centres undefined),outcome,[1],inactive
same,Potency,[2],inactive
same,Potency,[3],inactive
same,Potency,[4],inactive
same,outcome,[5],inactive
same,Potency,[6],inactive
same,Potency,[7],54.2 µM (active) and inactive
same,outcome,[9],inactive
O=C(Cl)C(Cl)(Cl)Cl,outcome,[1],inactive
same,Potency,[2],inactive
same,Potency,[3],inactive
same,Potency,[4],inactive
same,outcome,[5],inactive
same,Potency,[6],inactive
same,Potency,[7],inactive
same,outcome,[9],inactive
CN=CNc1ccc(C)cc1C,outcome,[1],inactive
same,Potency,[2],inactive
same,Potency,[3],inactive
same,Potency,[4],inactive
same,outcome,[5],inactive
same,Potency,[6],inactive
same,Potency,[7],inactive
same,outcome,[9],inactive
COP(=O)(OC)O/C(C)=C/C(=O)N(C)C,outcome,[1],inactive
same,Potency,[2],inactive
same,Potency,[3],inactive
same,Potency,[4],inactive
same,outcome,[5],inactive
same,Potency,[6],inactive
same,Potency,[7],inactive
same,outcome,[9],inactive
C/C=C/CC#N,outcome,[1],inactive
same,Potency,[2],inactive
same,Potency,[3],inactive
same,Potency,[4],inactive
same,outcome,[5],inactive
same,Potency,[6],inactive
same,Potency,[7],inactive
same,outcome,[9],inactive
CC(C)(C1CCC(O)CC1)C1CCC(O)CC1 (centres undefined),outcome,[1],inactive
same,Potency,[2],inactive
same,Potency,[3],inactive
same,Potency,[4],inactive
same,outcome,[5],inactive
same,Potency,[6],inactive
same,Potency,[7],inactive
same,outcome,[9],inactive
c1cncc([C@@H]2CCCCN2)c1,outcome,[1],inactive
same,Potency,[2],inactive
same,Potency,[3],inactive
same,Potency,[4],inactive
same,outcome,[5],inactive
same,Potency,[6],inactive
same,Potency,[7],inactive
same,outcome,[9],inactive
